Screen size: about 7,400 compounds; about 4,100 (55%) were called active.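 Rule for the calls: active = inhibition of yeast growth at or above a set limit in either of two repeat tests at 20 µM; inactive = the rest.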 The set was probably picked from earlier hits. Only a sample is shown.

Here are results for 97 compounds from PubChem BioAssay AID463213 (Sanford-Burnham Center for Chemical Genomics, 2010).

The experiment can be described thus: growth inhibitors of tim10-1 mutant yeast, confirmation, single concentration, luminescence, S. cerevisiae (AID 463213).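 Note: tim10-1 mutant grown at permissive 25 °C to find synthetic lethal compounds; 0% = DMSO yeast wells and 100% = medium wells without yeast.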 Particulars: S. cerevisiae tim10-1 ts strain growth, BacTiter-Glo, 24 h; at 20 µM; stronger effect = higher value.
Regarding `Cc1cc(C)nc(S/C=C/C(=O)c2ccccc2)n1`, the inhibition was 71% (active).
The figure for `O=C1c2ccccc2S(=O)(=O)N1CC(O)Cn1c2ccccc2c2ccccc21` (configuration not stated) is 51.1% (active); for `COc1ccc(/C=C2/SC(=O)N(CCCCCC(=O)Nc3ccccc3C(=O)O)C2=S)cc1` it is 4.8% (inactive); for `CC1(C)CCSC(/C=C/c2ccccc2)=N1` it is 49.4% (active).
The figure for `C[C@@H](NC(=O)OC(C)(C)C)c1nnc(S(=O)(=O)Cc2ccccc2)o1` is 48.3% (active).
In the case of `CCOc1cc(-c2conc2N)cc(OCC)c1OCC` it was 20.5% (inactive).
As to `CC(C)c1cc(C(N)=O)c(NC(=O)c2cccc(COc3ccc(Br)cc3)c2)s1`, the inhibition was 26.9% (inactive).
For the compound `COC(=O)CSc1snnc1-c1ccc(Cl)c(Cl)c1`, the inhibition is 31.9% (active).
The figure for `O=C(Nc1cccc(F)c1)NC1CCCCCCC1` is 20.1% (inactive); for `CC(C)CC(=O)NC(=S)Nc1ccc(F)cc1F` it is 24.9% (inactive); for `COc1ccc(/C(N)=N/OC(=O)Cc2ccccc2)cc1` it is 15.5% (inactive).
The figure for `ONC(=Nc1ccc(Cl)cc1)c1ccccc1Cl` is 31.5% (active).
In the case of `Cc1cccc(NC(=O)c2ccc([N+](=O)[O-])o2)c1` it was 50.1% (active); in that of `O=c1nc2s/c(=C\c3ccco3)c(=O)n2nc1Cc1ccccc1`, 66.9% (active).
Consider `CC(=O)/C(=N\Nc1ccc(Cl)cc1Cl)Sc1cccc2cccnc12`, for which the inhibition is 43% (active).
In the case of `COc1ccc(C(=O)COC(=O)c2ccc([N+](=O)[O-])s2)cc1OC` it was 50.6% (active); in that of `CCc1nn(CCCC(=O)Nc2ccc(C)cc2C)c(=O)c2cc3occc3n12`, -8.95% (inactive); in that of `C#CCN1C(=O)C(O)(CC(=O)c2cc(OC)ccc2OC)c2ccccc21` (configuration not stated), 30.6% (inactive).
In the case of `O=C(Cc1ncc(C(F)(F)F)cc1Cl)Nc1cccc(Br)c1` it was 30.4% (inactive).
The figure for `COc1ccc2c(c1)C(NS(=O)(=O)OCC(Cl)(Cl)Cl)CCC2` (configuration not stated) is 27.9% (active); for `COc1ccc2nc(Nc3nc4cc5c(cc4s3)OCCO5)sc2c1` it is 1.5% (inactive).
For the compound `COC(C/C=C/C(=O)[C@@H](C)OCc1ccccc1)OC`, the inhibition was 43.7% (active).
In the case of `CC1CCCC(C)N1C(=O)CN1CCN(c2nc(-c3ccc(F)cc3)cs2)CC1` (configuration not stated) it was 37.2% (active).
The figure for `O=C(ON=C1CCN(S(=O)(=O)c2ccccc2)CC1)c1ccc(Cl)cc1` is 61% (active); for `COc1ccc(S(=O)(=O)Nc2ccc(O)c(Sc3nc4ccccc4s3)c2)cc1` it is 37% (active); for `Clc1ccc(C2CC(c3cccs3)n3ncnc3N2)cc1Cl` (configuration not stated) it is 18% (inactive).
For the compound `O=C(CCc1ccccc1)Nc1ncc([N+](=O)[O-])s1`, the inhibition was 25% (inactive).
As for `Cc1ccc2c(c1)C1CN(C)CCC1N2S(=O)(=O)c1ccc(Oc2ccc([N+](=O)[O-])cc2)cc1` (configuration not stated), the inhibition was 22.1% (inactive).
In the case of `C=CS(=O)c1sc(Cl)c(N2CCOCC2)c1[N+](=O)[O-]` (configuration not stated) it was 83.8% (active); in that of `O=C(/C=C/Sc1ncn[nH]1)c1ccc(Cl)cc1`, 69.7% (active).
The figure for `CCc1nc2ccc(C(=O)N3CCN(c4cccc(Cl)c4)CC3)cc2nc1CC` is 24.6% (inactive); for `CCOC(=O)c1ccc(NC(=O)c2nc[nH]c2C(=O)NCc2ccccc2)cc1` it is 41.4% (active); for `CCOc1ccccc1/C=c1\sc2nc(-c3ccco3)nn2c1=O` it is 49.4% (active).
In the case of `COc1ccc(C(=O)NC(=S)NNC(=O)c2c(-c3ccccc3)noc2C)cc1` it was 18.1% (inactive); in that of `CS(=O)(=O)c1sc2nc(-c3ccccc3)cc(-c3ccccc3)c2c1N`, 33.8% (active).
For the compound `COC(=O)CCc1sc(Nc2ccc(Br)cc2)nc1-c1ccc(OC)cc1`, the inhibition was 19.9% (inactive).
As to `CCOC(=O)c1c(-c2ccccc2)oc2ccc(OCC(=O)NN)cc12`, the inhibition was 15.6% (inactive).
In the case of `CCN1/C(=C\c2ccc3ccccc3[n+]2CC)Sc2cc(C)ccc21` it was 59% (active); in that of `Cc1cccc(OCCNC(=S)NC(=O)c2cccnc2)c1`, 27.1% (inactive).
Consider `Cc1ccccc1NCC(=O)N/N=C\c1ccc([N+](=O)[O-])s1`, for which the inhibition is 44.2% (active).
The figure for `COC(=O)c1ccc(NC(=O)c2ccccc2NS(=O)(=O)c2ccccc2)cc1` is 19.4% (inactive); for `CCC(=O)Nc1nc2ccccc2n1Cc1ccccc1C` it is 18% (inactive).
With `O=C1CSC(=S)N1c1ccc(Cl)c(Cl)c1`, the inhibition is 34.4% (active).
As for `C=CCNC(=S)N1CCN(CCN=Cc2c(C)[nH]n(-c3ccc([N+](=O)[O-])cc3)c2=O)CC1`, the inhibition is 27.4% (inactive).
The figure for `O=C(/C=C/c1ccc(Cl)c([N+](=O)[O-])c1)c1cccnc1` is 62% (active); for `Oc1c(CN2CCN(c3ccc(F)cc3)CC2)cc(Cl)c2cccnc12` it is 32% (active).
In the case of `CN(C)C(=O)c1ccc2c(c1)C1C3CCC(C3)C1C(c1ccccc1)N2` (configuration not stated) it was 25.9% (inactive); in that of `N/C(=N\OC(=O)c1cc(-c2ccccc2)nc2ccccc12)c1ccncc1`, 70.7% (active).
The figure for `Cn1c(-c2sccc2OCc2cccc(C(F)(F)F)c2)n[nH]c1=S` is 25.1% (inactive).
Turning to `O=C1Oc2ccccc2C(=O)/C1=C/c1ccccc1O`, the inhibition is 55.9% (active).
Turning to `CCOC(=O)c1c(CN2CCOCC2)n(-c2ccccc2)c2ccc(O)cc12`, the inhibition was 22.6% (inactive).
In the case of `CC(Nc1nc(C(F)(F)F)nc2ccccc12)c1cccs1` (configuration not stated), the inhibition is 30.1% (active).
The figure for `COc1ccc(C(=O)OCC(=O)c2cc(C)n(CC3CCCO3)c2C)cc1[N+](=O)[O-]` (configuration not stated) is 6% (inactive); for `Cc1ccc(Nc2nc(-c3ccc(O)cc3O)cs2)nc1` it is 27.6% (active).
In the case of `CCCCNC(=S)N/N=C1\CCCCc2ccccc21` it was 22.1% (inactive).
In the case of `NC(=O)c1sc2nc3c(c(-c4ccccc4)c2c1N)CCC3`, the inhibition was 19.1% (inactive).
The figure for `NS(=O)(=O)c1ccc(NC(=S)Nc2ccc(Br)c(Cl)c2)cc1` is 41.2% (active); for `C/C(=N/NC(=O)c1cc(Cl)ccc1O)C12CC3CC(CC(C3)C1)C2` it is 34.1% (active); for `Cc1ccccc1CC1(CO)CCCN(C(=O)c2cc(-c3ccccc3)no2)C1` (configuration not stated) it is 21.1% (inactive).
In the case of `O=C(NCCc1ccc(F)cc1)c1ccc(S(=O)(=O)N2CCCCC2)cc1` it was 43.5% (active); in that of `COc1ccc2c(c1)cc1n2CCN=C1NN`, 27.9% (inactive); in that of `O=C(/C=C/c1ccc(Cl)c([N+](=O)[O-])c1)c1ccc(O)cc1`, 48.3% (active).
In the case of `COc1ccccc1-n1ccnc(SCC(=O)NC2CCCCC2)c1=O` it was 11.8% (inactive); in that of `Cc1ccc(-c2ccc(/C=C(\C#N)C(N)=S)o2)c([N+](=O)[O-])c1`, 48.3% (active); in that of `O=C1CC(c2ccccc2)=NN1c1ccc([N+](=O)[O-])cc1`, 23.8% (inactive).
`Cc1ccc2nc(N(CCN(C)C)C(=O)C3=COCCO3)sc2c1`: the inhibition is 35.6% (active).
The figure for `CNC(=O)/C(C#N)=C/c1c(F)cccc1Cl` is 50.1% (active).
With `Cc1[nH]n(C(N)=S)c(=O)c1N=Nc1ccc(Cl)cc1Cl`, the inhibition was 61.3% (active).
In the case of `O=C(COc1ccccc1F)NNC(=O)c1ccc(N2CCCCC2)c([N+](=O)[O-])c1` it was 25.8% (inactive).
In the case of `CC(C)c1nccn1S(=O)(=O)c1cc([N+](=O)[O-])ccc1Cl` it was 28.7% (inactive); in that of `CC(C)NC(=O)/C(C#N)=C\c1ccc(N(C)C)c(Br)c1`, 46.5% (active); in that of `Cc1ccc(C)c(N2CCN(C(=O)CCCCn3c(=O)[nH]c4ccccc4c3=O)CC2)c1`, 17.4% (inactive).
In the case of `COc1cc(C(=O)Nc2nccs2)cc(OC)c1OC` it was 29% (inactive); in that of `CCCc1[nH]nc2c1C(c1ccc(Br)s1)C(C#N)=C(N)O2` (configuration not stated), 79.5% (active).
Take `N/C(=N\OC(=O)CCc1ccccc1)c1ccc(Cl)cc1`: the inhibition is 57.7% (active).
The figure for `O=C(c1ccc(CSc2ccccc2)cc1)N1CCCCCC1` is 26.4% (inactive); for `O=C(COC(=O)CCOc1ccccc1)Nc1cc(S(=O)(=O)N2CCCCC2)ccc1Cl` it is 30.2% (inactive).
The figure for `CSc1ccc(S(=O)(=O)NCc2ccc(Cl)cc2)cc1` is 30.4% (active); for `Oc1c(Cl)cc(Cl)c(Cl)c1Cc1c(O)c(Cl)cc(Cl)c1Cl` it is 88.7% (active); for `O=C1c2ccccc2C(=O)c2c1cccc2N1CCN(Cc2ccccc2)CC1` it is 32% (active).
With `Cc1cccc(C2c3[nH]c4ccccc4c3CCN2C(=O)c2cc(-c3cccn3C)n[nH]2)n1` (configuration not stated), the inhibition was 14.3% (inactive).
With `CC(C)(CCl)C(=O)Nc1ccc(Sc2ccc(F)cc2)cc1`, the inhibition was 51.8% (active).
The figure for `CCc1ccc(-c2cc3c(=O)n(CC(=O)NCCCN4CCN(Cc5ccccc5)CC4)nc(C)n3n2)cc1` is -46.4% (inactive); for `C/C(=N\Nc1nc(Nc2ccccc2)nc(N2CCOCC2)n1)c1cccs1` it is 24.8% (inactive); for `CCCc1cc(-c2nc(-c3ccc(C)cc3)cs2)ccn1` it is 34.8% (active).
In the case of `CCNC(=S)N(CCc1c(C)[nH]c2ccc(C)cc12)Cc1ccco1` it was 24.5% (inactive); in that of `c1ccc(-c2nnc3n2NC(c2ccc4c(c2)OCO4)S3)cc1` (configuration not stated), 34% (active); in that of `Cn1c(C(=O)OC(C(=O)NC2CCCCC2)c2ccccn2)cc2sccc21` (configuration not stated), 17.9% (inactive).
In the case of `Cc1cc(N=Nc2ccc3ccccc3c2)ccc1O` it was 36.4% (active); in that of `O=[N+]([O-])c1ccc(N/N=C/c2ccccc2)cc1`, 27% (inactive).
`OC(CNCC1CCCO1)Cn1c2ccc(Br)cc2c2cc(Br)ccc21` (configuration not stated): the inhibition was 3.65% (inactive).
The figure for `CC(C)CCNC(=O)c1ccc2c(Cl)c3c(nc2c1)CCC3` is 35% (active); for `C=CCNc1nc(Nc2ccc(Cl)cc2)nc(OC)n1` it is 2.4% (inactive).
For `O=C1C=CC(=O)N1c1ccc(N2CCCCC2)cc1`, the inhibition is 92.6% (active).
The figure for `COc1ccc2nc(N3CCN(C(=O)c4ccc([N+](=O)[O-])o4)CC3)sc2c1` is -0.8% (inactive); for `COCCNC(=O)/C(C#N)=C/c1cccc(OCc2ccccc2)c1` it is 70.2% (active); for `O=[N+]([O-])c1ccc(N2CCN(c3ccc(O)cc3)CC2)c(Cl)c1` it is 30.2% (inactive).

The inhibition is the drop in the measured response relative to a control, in per cent.
